# Laboratory results: PubChem BioAssay
# Assay: binders of probe aHhip on microarray, primary screen, stem cell growth factor project, biochemical, small-molecule microarray, fluorescence 635/667 (AID 1087);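 also: score merges spot fluorescence at 667nm with spot signal to noise ratio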
# Details: higher = more signal
row,SMILES,composite z-score
1,C[C@]1(C(=O)NCCN2CCOCC2)c2ccccc2C(=O)N(Cc2ccc(OC(F)(F)F)cc2)[C@H]1c1ccc(CO)cc1,-0.236
2,[N-]=[N+]=Nc1ccccc1[C@@H]1OC(c2ccc(OCCCO)cc2)=N[C@]1(CCS(=O)(=O)c1ccccc1)C(=O)NCCN1CCOCC1,0.417
3,CC(C)CN1C(=O)[C@@]2(Cc3ccccc31)c1ccccc1C(=O)N(Cc1ccccc1C(F)(F)F)[C@H]2c1ccc(CO)cc1,-0.374
4,C=CC[C@]1(C(=O)N(C)C)N=C(c2ccc(OCCCO)cc2)O[C@H]1c1ccccc1N=[N+]=[N-],-0.199
5,COc1cc2c(cc1OC)CN(C(=O)[C@H]1[C@@H]3C(=O)O[C@@H](c4ccccc4)[C@@H](c4ccccc4)N3[C@@H](c3ccc(OCCO)cc3)[C@]13C(=O)Nc1ccc(C#CC4(O)CCCCCC4)cc13)CC2,1.65
6,COCCCNC(=O)[C@@H]1c2ccccc2C(=O)N(Cc2ccccc2C(F)(F)F)[C@H]1c1ccc(CO)cc1,-0.0726
7,C=CC[C@]12N=C(c3ccc(OCCCO)cc3)O[C@H]1c1ccccc1N(C)C2=O,0.214
8,CCCC[C@@H]1C[C@H]1[C@@H](NC(=O)c1cccnc1)c1ccc(-c2ccccc2)cc1,-0.0074
9,C[C@@H]1ON(c2ccc(C(=O)OC(C)(C)C)cc2)[C@H](c2ccc(Br)cc2)[C@H]1C(=O)N1C(=O)OC[C@H]1Cc1ccccc1,-0.0618
10,CC(C)CCC[C@@H](C)[C@H]1CC[C@@]2(C)C3=C(CC[C@]12C)[C@@]1(C)CC[C@H](OC(=O)c2ccc(Br)cc2)C(C)(C)C1CC3 (stereo partly specified),-0.126
11,COc1cc2c(cc1O)C(C)N(Cc1cc3c(cc1Br)OCO3)CC2 (stereo unspecified),0.0749
12,COc1c(C)cc(-c2cc3c(c(Cc4ccccc4)n2)[Si](C(C)C)(C(C)C)OC3)cc1C,-0.0994
13,CN(C)CCCN1C(=O)[C@@]2(c3ccc([N+](=O)[O-])cc3)CC(=O)N(CC34CC5CC(CC(C5)C3)C4)[C@@H]2c2ccc(CO)cc21,0.0024
14,CO[C@H]1O[C@H](CO)[C@@H](OC(=O)Nc2ccc(C(F)(F)F)cc2)[C@H](OC(=O)Nc2ccc3c(c2)OCO3)[C@H]1OC(=O)Nc1ccc2c(c1)OCO2,0.176
15,NC(=O)NCC#Cc1ccc2c(c1)[C@]1(C(=O)N2)[C@H](C(=O)Nc2nc3ccccc3s2)[C@H]2C(=O)O[C@H](c3ccccc3)[C@H](c3ccccc3)N2[C@@H]1c1ccc(O)cc1,0.142
16,COCCOC(=O)N1C(=O)[C@@]2(c3cc(C#CC4(O)CCCCCC4)ccc31)[C@H](C(=O)N1CCCCCCC1)[C@H]1C(=O)O[C@H](c3ccccc3)[C@H](c3ccccc3)N1[C@@H]2c1ccc(OCCO)cc1,1.77
17,COC(=O)[C@@]1(Cc2ccccc2)[C@H]2c3cc(C(=O)N4CCCC4)[nH]c3C[C@H]2CN1C(=O)c1ccccc1,-0.133
18,CCOC(=O)[C@H]1C/C=C/C[C@H](C(=O)OCC)C(=O)O[C@H]2[C@@H](OC)O[C@H](CO)[C@@H](OC(=O)CCc3ccccc3)[C@@H]2OC1=O,-0.169

row,SMILES,composite z-score
1,Cc1ccc(F)cc1S(=O)(=O)N[C@@H]1CCN(Cc2ccc(OC(C)C)cc2)C1,-0.257
2,COCCOC(=O)N1C(=O)[C@@]2(c3cc(C#CC4=CCCCC4)ccc31)[C@H](C(=O)N1CCN(c3ncccn3)CC1)[C@H]1C(=O)O[C@H](c3ccccc3)[C@H](c3ccccc3)N1[C@@H]2c1ccc(O)cc1,0.208
3,COC(=O)C1(Cc2ccccc2)C=C2C(=C(C(C)C)C(=O)C2C)CN1 (stereo unspecified),0.773
4,O=C1O[C@H](c2ccccc2)[C@H](c2ccccc2)N2[C@H]1[C@@H](C(=O)O)[C@]1(C(=O)Nc3ccccc31)[C@H]2c1ccc(O)cc1,-0.24
5,COc1ccc(NC(=O)O[C@H]2[C@H](OC(=O)Nc3ccc4c(c3)OCO4)[C@@H](OC(=O)Nc3ccc4c(c3)OCO4)[C@@H](OC)O[C@@H]2CO)cc1,-0.0296
6,COc1c(C)cc(-c2cc3c(c(-c4ccccc4)n2)[Si](C(C)C)(C(C)C)OC3)cc1C,-0.0672
7,C[C@@H](OCc1ccccc1)C1NC(=O)[C@@]23C(=O)N[C@@H](Cc4ccccc4)C2[C@H](C)[C@@]2(C)O[C@H]2C3/C=C/C/C=C\CNC(=O)CNC1=O (stereo partly specified),-0.134
8,COc1ccc([Si](C)(C)[C@@H]2[C@@H](CC(=O)N3CCC[C@H]3CO)O[C@]3(C(=O)N(Cc4ccc(N5C(=O)c6cccc7cccc5c67)cc4)c4ccccc43)[C@H]2C)cc1,-0.216
9,CC1CC/C=C\[C@H]2OC34C=CCN(c5ccc6ccccc6c5)C(=O)[C@H]3N(C(CO)C(C)C)C(=O)[C@@H]4C2C(=O)O1 (stereo partly specified),-0.132
10,COCCOC(=O)N1C(=O)[C@@]2(c3cc(C#CCC(C(=O)OC)C(=O)OC)ccc31)[C@H](c1ccc(OCCO)cc1)N1[C@H](c3ccccc3)[C@H](c3ccccc3)OC(=O)[C@H]1[C@@H]2C(=O)N1CCN(c2ncccn2)CC1,0.142
11,CCOC(=O)[C@H]1C/C=C/C[C@H](C(=O)OCC)C(=O)O[C@H]2[C@@H](OC)O[C@H](CO)[C@@H](OC(=O)Nc3ccc(OC)cc3)[C@@H]2OC1=O,0.675
12,O=C1O[C@@H](c2ccccc2)[C@@H](c2ccccc2)N2[C@@H](c3ccc(O)cc3)[C@]3(C(=O)Nc4ccc(C#CC5=CCCCC5)cc43)[C@@H](C(=O)N3CCN(c4ncccn4)CC3)[C@H]12,0.0116
13,CCCCN1CC=CC23O[C@@H]4/C=C\CCC(C)OC(=O)C4[C@H]2C(=O)N(CCCCCCO)[C@@H]3C1=O (stereo partly specified),-0.119
14,CCOC(=O)C[C@H]1[C@H](OC(=O)c2ccc(-c3ccccc3)cc2)[C@@H](NC(=O)c2ccc3ccccc3n2)c2cc(OCCCO)ccc2N1C(=O)c1ccccc1,0.113
15,COc1ccc(NN2C(C(O)c3ccccn3)C=CC3C(=O)N(C4CCCCC4)C(=O)C32)cc1 (stereo unspecified),-0.152
16,COc1cc(OC)c(C(O)C2C=CC3C(=O)N(c4ccccc4)C(=O)C3N2Nc2ccc(C#N)cc2)cc1Br (stereo unspecified),0.219
17,COc1ccc([Si](C)(C)[C@H]2[C@H](CCn3cc([C@H](O)c4ccccc4)nn3)O[C@@]3(C(=O)N(Cc4ccc(N5CCOC5=O)cc4)c4ccccc43)[C@@H]2C)cc1,-0.236
18,CCCCC(CC)C(O)C1C=CC2C(=O)N(c3ccccc3)C(=O)C2N1Nc1ccc([N+](=O)[O-])cc1 (stereo unspecified),-0.234
